From ChEMBL document CHEMBL1961873, “Compounds: GSK PKIS; Assays: Nanosyn kinase panel” (2012)

Legend:
[1] = target: Mast/stem cell growth factor receptor Kit (Homo sapiens) (UniProt P10721); conditions: at 1 µM
[2] = system: Mast/stem cell growth factor receptor Kit (Homo sapiens), P10721 [D816V]; conditions: at 0.1 µM
[3] = system: Mast/stem cell growth factor receptor Kit (Homo sapiens), P10721 [D816V]; conditions: at 1 µM
[4] = system: Mast/stem cell growth factor receptor Kit (Homo sapiens), P10721 [T670I]; conditions: at 0.1 µM
Mast/stem cell growth factor receptor Kit (Homo sapiens), P10721 [T670I], sequence (P10721 whole entry T670I): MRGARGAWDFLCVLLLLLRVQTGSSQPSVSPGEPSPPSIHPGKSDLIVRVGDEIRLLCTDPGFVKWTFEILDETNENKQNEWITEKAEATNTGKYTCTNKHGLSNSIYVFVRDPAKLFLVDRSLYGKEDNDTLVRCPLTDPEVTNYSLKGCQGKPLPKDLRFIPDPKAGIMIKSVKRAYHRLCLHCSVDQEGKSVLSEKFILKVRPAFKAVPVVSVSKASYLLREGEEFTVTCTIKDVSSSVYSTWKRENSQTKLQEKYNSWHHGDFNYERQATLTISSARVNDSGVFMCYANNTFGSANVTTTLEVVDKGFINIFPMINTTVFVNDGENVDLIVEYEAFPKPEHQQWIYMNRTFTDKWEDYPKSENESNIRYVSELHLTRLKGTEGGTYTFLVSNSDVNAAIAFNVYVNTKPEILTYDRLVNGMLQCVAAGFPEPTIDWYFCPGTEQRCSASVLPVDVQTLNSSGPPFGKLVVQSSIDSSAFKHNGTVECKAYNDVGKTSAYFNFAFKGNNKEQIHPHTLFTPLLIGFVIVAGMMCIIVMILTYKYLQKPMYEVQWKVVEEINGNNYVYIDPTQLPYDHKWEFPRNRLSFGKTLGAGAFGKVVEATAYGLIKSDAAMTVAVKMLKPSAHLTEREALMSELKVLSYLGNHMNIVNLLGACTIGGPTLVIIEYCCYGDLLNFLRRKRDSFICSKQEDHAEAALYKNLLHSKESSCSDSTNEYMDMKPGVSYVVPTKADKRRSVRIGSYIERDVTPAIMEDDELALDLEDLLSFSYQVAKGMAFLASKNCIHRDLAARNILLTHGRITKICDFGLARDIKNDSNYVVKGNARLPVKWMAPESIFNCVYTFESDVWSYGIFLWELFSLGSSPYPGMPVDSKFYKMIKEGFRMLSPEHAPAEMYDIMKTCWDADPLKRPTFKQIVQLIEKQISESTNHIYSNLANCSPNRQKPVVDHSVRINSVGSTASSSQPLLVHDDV

[5] = system: Mast/stem cell growth factor receptor Kit (Homo sapiens), P10721 [T670I]; conditions: at 1 µM
[6] = system: Mast/stem cell growth factor receptor Kit (Homo sapiens), P10721 [V560G]; conditions: at 0.1 µM
Mast/stem cell growth factor receptor Kit (Homo sapiens), P10721 [V560G], sequence (P10721 whole entry V560G): as the sequence (P10721 whole entry T670I) above, with V560G, I670T counted along it

[7] = system: Mast/stem cell growth factor receptor Kit (Homo sapiens), P10721 [V560G]; conditions: at 1 µM
[8] = target: Tyrosine-protein kinase Lck (Homo sapiens) (UniProt P06239); conditions: at 0.1 µM
Tyrosine-protein kinase Lck (Homo sapiens), sequence (P06239 2-509 limits assumed): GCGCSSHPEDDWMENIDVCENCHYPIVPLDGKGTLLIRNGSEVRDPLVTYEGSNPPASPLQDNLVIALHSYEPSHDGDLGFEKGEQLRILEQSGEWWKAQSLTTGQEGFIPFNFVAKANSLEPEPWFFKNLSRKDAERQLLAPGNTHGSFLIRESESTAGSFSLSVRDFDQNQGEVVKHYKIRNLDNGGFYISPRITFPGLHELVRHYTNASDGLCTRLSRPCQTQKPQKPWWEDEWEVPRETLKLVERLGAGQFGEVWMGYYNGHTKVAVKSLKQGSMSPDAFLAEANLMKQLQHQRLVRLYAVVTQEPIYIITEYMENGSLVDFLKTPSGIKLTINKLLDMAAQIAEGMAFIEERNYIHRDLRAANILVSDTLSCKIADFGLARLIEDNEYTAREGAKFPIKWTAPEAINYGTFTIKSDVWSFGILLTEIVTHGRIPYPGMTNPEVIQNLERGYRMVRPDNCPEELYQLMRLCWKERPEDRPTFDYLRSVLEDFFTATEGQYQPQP

[9] = target: Tyrosine-protein kinase Lck (Homo sapiens) (UniProt P06239); conditions: at 1 µM
[10] = target: Leukocyte tyrosine kinase receptor (Homo sapiens) (UniProt P29376); conditions: at 0.1 µM
Leukocyte tyrosine kinase receptor (Homo sapiens), sequence (P29376 whole entry): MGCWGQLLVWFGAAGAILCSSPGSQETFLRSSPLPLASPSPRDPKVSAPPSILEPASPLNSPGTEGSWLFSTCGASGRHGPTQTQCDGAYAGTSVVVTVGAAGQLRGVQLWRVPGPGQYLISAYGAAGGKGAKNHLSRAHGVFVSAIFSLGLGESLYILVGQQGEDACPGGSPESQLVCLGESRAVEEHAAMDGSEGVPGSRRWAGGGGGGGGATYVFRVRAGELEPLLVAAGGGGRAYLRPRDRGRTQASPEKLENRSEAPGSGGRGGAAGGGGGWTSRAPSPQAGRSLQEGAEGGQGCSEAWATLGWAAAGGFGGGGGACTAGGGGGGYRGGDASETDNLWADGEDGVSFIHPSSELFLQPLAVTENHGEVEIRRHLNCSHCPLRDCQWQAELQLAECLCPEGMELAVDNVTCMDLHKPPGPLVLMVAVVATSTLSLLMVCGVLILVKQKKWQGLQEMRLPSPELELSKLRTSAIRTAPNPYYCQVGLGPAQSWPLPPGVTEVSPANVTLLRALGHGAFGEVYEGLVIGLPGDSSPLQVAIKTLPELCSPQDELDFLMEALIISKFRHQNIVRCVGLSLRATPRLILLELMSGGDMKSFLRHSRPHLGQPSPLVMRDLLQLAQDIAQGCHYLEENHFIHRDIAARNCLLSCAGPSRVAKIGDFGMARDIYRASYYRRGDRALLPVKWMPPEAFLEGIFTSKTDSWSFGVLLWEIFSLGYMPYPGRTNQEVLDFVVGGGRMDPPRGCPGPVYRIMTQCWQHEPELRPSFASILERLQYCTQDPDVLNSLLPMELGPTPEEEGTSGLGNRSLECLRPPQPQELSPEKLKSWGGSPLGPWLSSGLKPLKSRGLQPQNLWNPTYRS

Mast/stem cell growth factor receptor Kit (Homo sapiens), sequence (P10721 whole entry): as the sequence (P10721 whole entry T670I) above, with I670T counted along it
Mast/stem cell growth factor receptor Kit (Homo sapiens), P10721 [D816V], sequence (P10721 whole entry D816V): as the sequence (P10721 whole entry T670I) above, with I670T, D816V counted along it

| SMILES | inhibition [1] [%] | inhibition [2] [%] | inhibition [3] [%] | inhibition [4] [%] | inhibition [5] [%] | inhibition [6] [%] | inhibition [7] [%] | inhibition [8] [%] | inhibition [9] [%] | inhibition [10] [%] |
| --- | --- | --- | --- | --- | --- | --- | --- | --- | --- | --- |
| NS(=O)(=O)c1ccc(-c2ccc3c(NC(=O)C4CC4)n[nH]c3c2)cc1 | 1.91 | 3.57 | 0.9 | 4.28 | 4.13 | 2.1 | -1.99 | 2.8 | 4.43 | 1.17 |
| COc1cccc(-n2ncc3c(N/N=C/c4ccncc4)ncnc32)c1 | 57.2 | 2.45 | 12.7 | 9.47 | 46.9 | 0.93 | 10.7 | 41.1 | 84 | 4.93 |
| COc1cccc(COc2cc(-n3cnc4ccccc43)sc2C(N)=O)c1 | -3.97 | -0.07 | -0.97 | -0.12 | -0.76 | -2.2 | -2.16 | 0.12 | -0.7 | 0.36 |
| CCn1c(-c2nonc2N)nc2c(C#CC(C)(C)O)nc(O[C@@H](CN)c3ccccc3)cc21 | 2.69 | 0.72 | 34.2 | -0.51 | 10.4 | 3.42 | 3.54 | 0.41 | 4.58 | 35.4 |
| CCn1c(-c2nonc2N)nc2c(C#CCN)ncc(OCCCN)c21 | 3.33 | -3.56 | 3.48 | -1.86 | 2.2 | 1.17 | 2.93 | 1.94 | 0.46 | -1.04 |
| Fc1ccc(-c2ncn(C3CCNCC3)c2-c2ccnc(Oc3ccccc3)n2)cc1 | 1.46 | 0.53 | 4.38 | 0.68 | 2.08 | 3.13 | 1.77 | -2.11 | -2.53 | 0.54 |
| CCn1c(-c2nonc2N)nc2c(C#CC(C)(C)O)ncc(OC[C@@H]3CCCN3)c21 | -2.57 | -1.62 | 4.32 | -1.38 | 1.32 | 0.39 | -1.89 | 1.21 | 3.66 | 0.71 |
| NS(=O)(=O)c1ccc(N/C=C2\C(=O)Nc3ccc4ncsc4c32)cc1 | 90 | 0.89 | 14.5 | 12.1 | 58.9 | 0.83 | 20.2 | 4.26 | 13.2 | 5.19 |
| Nc1nonc1-c1nc2cnccc2n1C1CCCCC1 | 20.6 | -4.78 | -1.9 | -2.27 | 13.3 | 1.39 | 3.23 | -0.24 | 0.51 | -0.53 |
| Cc1cc(-c2ccco2)cc(C)c1/C=C/c1cncc(-c2nn[nH]n2)c1 | 0.94 | -2.81 | -2.99 | 1.44 | 0.51 | 1.15 | 3.87 | 1.77 | 4.38 | 1.51 |
| COc1cc(C=NNc2ncnc3c2cnn3Cc2ccccc2)ccc1O | -1.55 | -5.85 | 0.6 | -3.69 | -2.85 | 1.99 | 3.94 | 13.2 | 14.2 | -2.98 |
| COc1cc2c(cc1Nc1nc(Nc3ccsc3C(N)=O)c3cc[nH]c3n1)N(C(=O)CN(C)C)CCC2 |  | 0.61 | 2.53 | -0.99 | 3.92 | 1.1 | 8.54 | 2.58 | 6.92 | 93.8 |
| CCn1c(-c2nonc2N)nc2c(C#CC(C)(C)O)ncc(OCC3CCNCC3)c21 | 8.48 | 3.82 | 5.6 | 1.76 | 4.21 | 3.17 | 3.26 | -3.71 | -1.12 | 2.4 |
| NC(=O)c1sc(-n2cnc3cc(C(F)(F)F)ccc32)cc1OCc1ccccc1Br | 1.77 | -1.89 | -0.03 | 0.92 | 0.92 | 0.44 | -1.3 | 1.84 | 4.62 | 1.94 |
